Source: PubChem BioAssay AID651673 (Broad Institute, 2012)
This is one part of the list. Active and inactive are the calls of the source.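 Rule for the calls: active = signal drop giving an AC50 within twice the top valid tested concentration of each sample (actives reach about 35 µM in these data); inactive = activity opposite to expected, plus the rest.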

Experiment: acridine orange displacement from DNA – biochemical, fluorescence polarization, cherry-pick, artefact control for RAD54 inhibitor project, dose response (AID 651673);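 note: polarization loss reports compound binding to salmon sperm DNA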
Conditions: 20 min; series mostly up to 35 µM

CN1CCN(c2cc(N3CCNCC3)ccc2[N+](=O)[O-])CC1
outcome: inactive
